Only some compounds are listed: those with a hit (about 2.2% of all), similar ones and a draw of the others.
LGR2 inh = Drosophila LGR2 receptor signaling inhibition; HEK293 LGR2, CRE-luciferase, bursicon-stimulated, 4 h; inhibition, % at 9.99 µM; 380,000 compounds, 0.35% hits; AID 720647;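 active = drop in luminescence signal, shown as inhibition above about 50% in the replicate tests, limit read from the data, passing the limit was not always enough; inconclusive = probably only some replicates passing the limit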;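 note: agonist challenge used bursicon conditioned medium at about half maximal strength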
TROY NFkB inh = inhibitors of TROY-dependent NF-kB signaling; Q293 LMP1-TROYcd NF-kB luciferase reporter, 4 h; inhibition, % at 10 µM; 360,000 compounds, 0.98% hits;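 active = compounds whose plate-normalised and pattern-corrected inhibition of the luciferase reporter signal at the single screening dose is 50% or more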
TWEAK Fn14 block = blocks TWEAK-Fn14 interaction in a reporter cell assay; TWEAK-stimulated Fn14 reporter cells, luciferase luminescence, 8 h; inhibition, % at 10 µM; 360,000 compounds, 2% hits; in the data active = inhibition above about 50%
HSP90 inh = inhibitors of HSP90 luciferase refolding in rabbit reticulocyte lysate | inhibition, % at 5.6 µM | 290,000 compounds, 0.91% hits | luciferase refolding luminescence, 3 h;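 active = inhibition above the screen-wide mean plus 3 SD, computed separately per campaign, cut at about 16% in these data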;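 note: 0% = DMSO wells and 100% = 60 µM geldanamycin wells; inhibitors lower the luminescence because luciferase stays unfolded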
The depositor's hits bear a star; ? = inconclusive; nt = no result given.

SMILES	LGR2 inh	TROY NFkB inh	TWEAK Fn14 block	HSP90 inh
C[C@@H]1CN([C@@H](C)CO)C(=O)c2cccc(NC(=O)c3cnccn3)c2O[C@H]1CN(C)Cc1ccc(C(=O)Nc2ccccc2N)cc1	-9	nt	nt	nt
O=C(C[C@H]1C=C[C@H](NC(=O)c2ccc(F)cc2)[C@@H](CO)O1)NCCc1ccccc1	11	nt	nt	nt
Cc1nn(C)cc1NC(=O)C[C@@H]1CC[C@@H]2[C@H](COc3ccc(NC(=O)NC(C)C)cc3C(=O)N2C)O1	12	nt	nt	nt
Cc1noc(C)c1NC(=O)N[C@@H]1CC[C@H](CC(=O)NCCCN(C)C)O[C@H]1CO	-2	nt	nt	nt
COC(=O)C1=C(C)NC(C)=C(C(=O)OC)C1c1ccc2ccccc2n1	nt	-5	8	2
CC1CCCC(NC(=O)CCNC(=O)c2ccc([N+](=O)[O-])cc2)C1C (stereo not drawn)	1	-20	76*	-1
CCOC(=O)C1=C(CNCc2ccccc2Cl)NC(=O)NC1c1ccc2c(c1)OCO2 (stereo not drawn)	nt	nt	80*	3
Cc1ccc(C(=O)c2coc3ccc(O)c(Cl)c23)cc1	nt	-5	-4	-11
Cc1cc(C(=O)COC(=O)C2CCN(C(=O)c3ccc(Cl)cc3)CC2)c(C)n1CC1CCCO1 (stereo not drawn)	2	19	68*	5
CC(Oc1ccc(Br)cc1)C(=O)Nc1nc(-c2ccccn2)cs1 (stereo not drawn)	17	61*	-51	4
Cc1cc(C)cc(NC(=O)c2cc(C)n(Cc3cccs3)c2C)c1	-40	-28	-19	3
Cc1ccc(Sc2c(O)c3ccccc3n(C)c2=O)cc1	7	25	-1	-3
O=C(NCc1cc(Br)cc(Br)c1OC(=O)c1ccccc1[N+](=O)[O-])c1ccccc1	28	34	55*	1
CCc1noc(C)c1C(=O)NC1CCCc2c1cnn2-c1cc(C)cc(C)c1 (stereo not drawn)	-13	-23	-23	4
COc1ccc(-c2cc(CCCC(=O)N3CCN(c4ccc(OC)cc4)CC3)no2)cc1	-8	24	51*	0
CCN1CCN(c2ncnc3c2cnn3-c2ccc(C)cc2C)CC1	8	5	-15	nt
CCCC#Cc1cnc2c(c1)C(=O)N([C@@H](C)CO)C[C@H](C)[C@@H](CN(C)C(=O)Cc1cccnc1)O2	-1	nt	nt	nt
O=C(Nc1cccc(F)c1)c1ccc(-c2cccnc2)c2ccoc12	nt	40	77*	nt
Cc1c(C(=O)Nc2ccc(F)cc2)oc2ccc(S(=O)(=O)N3CCCC3)cc12	-2	13	-17	5
O=S1(=O)CCN(Cc2csc(-c3cccs3)n2)CC1	-18	-17	22	5
Nc1ccc[n+](CC(=O)c2ccccc2)c1	1	-16	1	1
O=C(Nc1ccc2c(c1)OCCO2)c1ccc2nccnc2c1	32	-32	70*	14
O=C(C[C@H]1C=C[C@H](NC(=O)c2ccccn2)[C@@H](CO)O1)NCc1cccc(F)c1	-13	nt	nt	nt
Cc1cc(F)ccc1S(=O)(=O)N(C(=O)c1ccncc1)c1ccc(OC(=O)c2ccncc2)cc1	14	62*	56*	2
Cc1ccc(-n2cc(CNCC3CC(=O)N(C4CC4)C3)c(-c3cccc(C)c3)n2)cc1 (stereo not drawn)	0	52*	-5	1
SMILES	LGR2 inh	TROY NFkB inh	TWEAK Fn14 block	HSP90 inh
Cc1ccc(NC(=O)c2cccs2)cc1S(=O)(=O)Nc1cccc(Cl)c1	28	39	60*	1
Cn1c(SCC(=O)N2CCOCC2)nnc1-c1ccncc1	12	0	-2	-6
O=C(O)c1cccc(Nc2nc(N3CCOCC3)nc(N3CCOCC3)n2)c1	8	1	-3	3
CC(C)(C)/C(O)=C/c1nc2ccccc2[nH]c1=O	-4	82*	75*	-3
COc1ccc(-n2ncc3c(NCc4cccnc4)ncnc32)cc1	-68	-62	0	-3
O=C(Nc1cccc(-c2ccc(N3CCCCC3)nn2)c1)C(F)(F)F	82*	72*	97*	7
C/C(=N\NC(=O)c1n[nH]c2c1CCC2)c1ccco1	41	-17	59*	3
Cc1cc2nc(-c3ccc(SCc4ccc(C#N)cc4)nc3)[nH]c2cc1C	8	47	58*	4
CCCCCCOC(=O)Cc1c(C)nc(N)[nH]c1=O	-5	-8	56*	-5
Cc1ccc(S(=O)(=O)CCC(=O)N2CCc3ccccc32)cc1	nt	-36	-9	1
O=C(Nc1cccc(S(=O)(=O)N2CCCCC2)c1)Nc1ccc(Cl)cc1Cl	39	59*	83*	-4
CC(=O)Nc1cccc(NC(=O)C2CCCN2C(=O)Nc2cccc(C)c2)c1 (stereo not drawn)	nt	-1	0	1
CCOC(=O)NC(=O)/C(C#N)=N\Nc1cccc(Cl)c1	2	56*	-1	-3
O=C(Nc1ccc(Cl)cc1)Nc1nnc(-c2ccncc2)s1	?	41	81*	6
Cc1noc(C)c1S(=O)(=O)Nc1ccc2c(c1)C(=O)N([C@H](C)CO)C[C@@H](C)[C@H](CN(C)Cc1ccccc1)O2	-18	nt	nt	nt
CCCN1CCC(=NNC(=O)c2ccc(Br)o2)CC1	2	-32	20	-1
C[C@H]1CN([C@@H](C)CO)C(=O)CCCn2cc(nn2)CO[C@H]1CN(C)Cc1cccc(O)c1	6	nt	nt	nt
C[C@H](CO)N1C[C@H](C)[C@H](CN(C)Cc2cncnc2)Oc2cc(-c3cccnc3)ccc2S1(=O)=O	-10	nt	nt	nt
Cc1cnn(C(=O)Cn2nc(C(F)F)c(Br)c2C)c1	-3	68*	4	nt
CC1CCN(c2oc(-c3cccc4ccccc34)nc2C#N)CC1	-56	-68	-32	0
C[C@@H]1CN([C@@H](C)CO)C(=O)c2cc(NC(=O)Nc3ccc(C(F)(F)F)cc3)ccc2O[C@@H]1CN(C)S(=O)(=O)c1ccc(F)cc1	3	nt	nt	nt
Cc1cc(C(=O)COc2cccnc2[N+](=O)[O-])c(C)n1-c1ccccc1	-19	-13	90*	2
COc1cccc(C(=O)CC(=O)C(=O)Nc2ccc(C)cc2Cl)c1	14	36	91*	5
Nc1cccc(-c2cn(-c3cc4cc(C#CC5(O)CCCCC5)ccc4oc3=O)nn2)c1	nt	-1	-5	nt
Nc1nc(Nc2cccc(F)c2)nc2ccccc12	nt	-41	1	0
O=C(N/N=C/c1cccc(F)c1)c1c(O)c2c([nH]c1=O)CCCC2	-45	53*	-10	-1
O=C(NC1(Cc2ccccc2)CCN(Cc2ccc(-c3ccccc3)cc2)C1=O)c1ccccc1 (stereo not drawn)	56*	62*	59*	nt
Nc1nc(N)c2cc(CNc3ccc(Cl)c(Cl)c3)ccc2n1	107*	36	98*	nt
O=S(=O)(c1ccc(-c2csc(Nc3ccc(F)cc3)n2)cc1)N1CCCC1	5	45	23	2

Screening data from PubChem.
